From PubChem BioAssay AID1845225 (National Center for Advancing Translational Sciences (NCATS), 2023)
Results filed as inconclusive are left out. The call rests on the fitted dose curve; in most records, active means well fitted curve in the direction sought with a large enough effect; inconclusive means small, poorly fitted or top-dose-only effect, or effect the other way, or another doubt; inactive means no such curve, though single readings can be large or run the other way.

Assay: Confirmatory redox qHTS assay for identification of artifact compounds.
Settings: Amplex Red/HRP redox cycling with DTT, fluorescence; series mostly up to 39 µM; redox activity vs DA3003: at the top concentration
Description: PI: Alexander Tropsha Ph.D. UNC Eshelman School of Pharmacy University of North Carolina, Chapel Hill, North Carolina Hits from high-throughput screening (HTS) of chemical libraries are often false positives due to their interference with the assay detection technology. In response to this problem, we generated the largest publicly available library of chemical liabilities and developed a free webtool to predict HTS artifacts, both of which are described herein. More specifically, we generated, curated, and integrated HTS datasets for thiol reactivity, redox activity, and luciferase (firefly and nano) activity. Using these curated datasets, we developed and validated several Quantitative Structure-Interference Relationship (QSIR) models to predict nuisance behavior. […] These models were employed for virtual profiling of the National Center for Advancing Translational Science's (NCATS) in-house library, and 256 compounds for each assay were selected for the experimental validation of nuisance behavior. The BA for these external predictions ranged from 58 to 78% for compounds within the applicability domains of the models. […] The models developed in this study, along with aggregation models previously developed by our group (SCAM Detective) were implemented in "Liability Predictor," an online tool which may be used as part of chemical library design or for triaging HTS hits. Both the models and the curated datasets are publicly available at https://liability.mml.unc.edu/.
PROTOCOL TABLE SEQUENCE No. (e.g., 1, 2, 3, etc.); […] (e.g., Cells, Incubation, Reagent, etc.); VALUE; DESCRIPTION. 1; Reagent; 3 uL; Amplex Red and HRP mixture. 2; Compounds and control; 16 nL; Kalypsis pin tool (Wako USA) equipped with a 1536-well pin head. 3; Incubation; 15 min. 4; Reagent; 1 uL; […]. 5; Incubation; 30 min. 6; Detection; Fluorescence, ViewLux microplate reader, 525 nm excitation, 598 nm emission. NOTES (numbers refer to Sequence numbers above) 1. 3 uL of a mixture containing Amplex Red (25 uM final concentration) and horseradish peroxidase (HRP; 250 mU/mL final concentration) in assay buffer (HBSS) was dispensed into all wells of a 1536-well assay plate (solid-bottom black plate; Greiner Bio One, Monroe, NC). 2. […] 3. 15 min. incubation at room temperature protected from light. 4. 1 uL of DTT (prepared fresh; final concentration 250 uM) was dispensed for a final assay volume of 4 uL. 5. Plates were centrifuged (121xg, 15 seconds) and incubated for 30 minutes at room temperature protected from light. 6. Samples were read for fluorescence (Ex/Em = 525(20)/598(25) nm) on a ViewLux CCD imager (PerkinElmer). Data were normalized to DMSO (0% activity) and DA3003 (10 uM final concentration; 100% activity) and the resulting percent inhibition data were fitted to a 4-parameter Hill equation using NCATS in-house software.

Redox activity vs DA3003, inactive:
CC[C@H](C)CCCCC(=O)N[C@@H](CCN)C(=O)N[C@H](C(=O)N[C@@H](CCN)C(=O)N[C@H]1CCNC(=O)[C@@H]([C@H](C)O)NC(=O)[C@H](CCN)NC(=O)[C@H](CCN)NC(=O)[C@H](CC(C)C)NC(=O)[C@@H](CC(C)C)NC(=O)[C@H](CCN)NC1=O)[C@@H](C)O -1.18% [at 13.1 µM], CC(NC(=O)CSc1nc(-c2ccccc2F)nc2cc(=O)[nH]n12)c1nc2ccccc2n1C (stereo not given) 4.09%, COc1ccc(Cn2c(C(=O)O)c(CNC3CCCC3)c3ccc(C)cc32)cc1 3.9%, COc1cc2nc(N3CCCCC3)nc(NC3CCN(Cc4ccccc4)CC3)c2cc1OC 16.6%, CCC(C)NC(=O)c1ccc2nc(-c3cccs3)c(-c3cccs3)nc2c1 (stereo not given) 5.15%, COc1ccc(C(=O)Nc2nc3c(s2)CCCC3)cc1Cl 0.945%, OC[C@H]1O[C@@H]2O[C@H]3[C@H](O)[C@@H](O)[C@@H](O[C@H]4[C@H](O)[C@@H](O)[C@@H](O[C@H]5[C@H](O)[C@@H](O)[C@@H](O[C@H]6[C@H](O)[C@@H](O)[C@@H](O[C@H]7[C@H](O)[C@@H](O)[C@@H](O[C@H]1[C@H](O)[C@H]2O)O[C@@H]7CO)O[C@@H]6CO)O[C@@H]5CO)O[C@@H]4CO)O[C@@H]3CO -0.818%, CN1C(CC(=O)c2ccccc2)CCCC1CC(O)c1ccccc1 (stereo not given) -0.636%, CCCCCCOc1ccc(CC(=O)O)cc1 -0.0906%, CCCCN1C(=O)c2[nH]nc(-c3ccccc3O)c2C1c1ccc(C(C)(C)C)cc1 (stereo not given) 1.59%, CCc1ccc(CN2C(=O)c3ccccc3C2C(=O)NCCc2ccc(OC)c(OC)c2)cc1 (stereo not given) 21.1%, CCOc1ccc(OCC)c(NS(=O)(=O)c2c(C)[nH]c(=O)[nH]c2=O)c1 -0.81%, COc1ccc(NC(=O)N(Cc2nnc3n2CCCCC3)c2ccc(OC)c(Cl)c2)cc1 9.26%, O=S(=O)(c1cc(Br)c(Br)s1)N1CCN(c2ccccc2)CC1 -0.713%, COc1ccc(OC)c(NC(=O)Cn2c(=O)n(CC3CCCO3)c(=O)c3cc(OC)c(OC)cc32)c1 (stereo not given) 6.23%, Cc1ccc(-c2nc3scc(CCNS(=O)(=O)c4ccc(F)c(C)c4)n3n2)cc1 1.44%, CCc1ccc(CN(Cc2ccco2)C(=O)c2ccc(OC)cc2)cc1 2.42%, COc1ccc(CCNC(=O)c2cc3c(-c4ccc(OC)c(OC)c4)nn(C)c3s2)cc1OC 2.45%, O=C(CN1C(=O)CCn2nc(-c3ccccc3)cc21)NCc1ccc(Cl)cc1 4.22%, O=C(Cn1nc2c(cc1=O)CCCC2)Nc1ccc(F)cc1F -0.537%, Cc1ccc(NC(=O)c2ccc3c(c2)NC(=O)c2ccccc2S3)cc1 2.26%, CCOc1ccc(CCNC(=O)c2cnc3c(-c4ccccc4)c(C)nn3c2C)cc1OCC 3.51%, CC1=C(/C=C/C(C)=C/C=C/C(C)=C\C(=O)O)C(C)(C)CCC1 18.1%, COC(=O)c1c(SC)nc2ccccc2c1OCc1ccc(Br)cc1 -2.29%, Cc1cc(C)cc(-n2ccn(Cc3ccc(F)cc3)c(=O)c2=O)c1 0.558%, CC1(C)S[C@@H]2[C@H](NC(=O)C3(N)CCCCC3)C(=O)N2[C@H]1C(=O)O 11.8%, C=C[C@@H]1C[C@@H](C=C)OP(=O)(O[C@@H](C=C)[C@@H](C)C(=O)OC)O1 (stereo not given in full) -1.09%, COc1cc2c(NC3CCN(C)CC3)nc(N3CCCN(C)CC3)nc2cc1OCCCCC(N)=O 7.25%, COC(=O)c1ccccc1NC(=O)[C@H]1O[C@@H]2OC(C)(C)O[C@@H]2[C@H]2OC(C)(C)O[C@H]21 5.32%, COc1cccc(-c2nc3cc(NC(=O)c4cccnc4)ccc3o2)c1 6.77% [at 78.4 µM], CCCC(=O)O[C@]1(C(=O)COC(C)=O)CC[C@H]2[C@@H]3C[C@H](F)C4=CC(=O)C=C[C@]4(C)[C@@]3(F)[C@@H](O)C[C@@]21C 6.19%, C=C[C@@]1(C)C[C@H](OC(=O)CSC(C)(C)CNC(=O)[C@@H](N)C(C)C)[C@@]2(C)C(C)CC[C@@]3(CCC(=O)[C@@H]32)[C@H](C)[C@H]1O (stereo not given in full) 4.24%, Cc1ccccc1S(=O)(=O)Nc1cnccc1C(=O)Nc1nc(-c2ccccc2)cs1 3.48%, COc1cc2c(NC3CCN(C(C)C)CC3)nc(C3CCCCC3)nc2cc1OCCOCCN(C)C 6.31%, Cc1oc(-c2ccccc2)nc1CNC(=O)Nc1ccccc1 -0.859%, Cc1ccc(-n2ncc(C(=O)N3CCN(c4ccccn4)CC3)c2C2CCN(C(=O)OC(C)(C)C)CC2)cc1C 3.18%, COc1ccc(N2C(=O)c3ccccc3C2=O)cc1 -0.684%, COc1ccc(N2CC(NC(=O)c3ccco3)CC2=O)cc1 (stereo not given) -0.833%, Cc1ccc(OCCn2c(CCNC(=O)c3c(F)cccc3F)nc3ccccc32)cc1 0.522%, Cn1cc(CN(C(=O)Nc2ccc(Cl)c(Cl)c2)C2CCCCC2)c2ccccc21 -1.12%
